“And” between values parts separate entries of the source, which are not always exact repeats. Identical values can stand only once. The source made the active and inactive calls.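 Rule for the calls, unless noted: active = thallium flux through the channel raised or lowered by more than 3 SD from vehicle-only wells, actives on both sides; inactive = the rest.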
Key:
[1] = Wnt pathway potentiators raising nuclear beta-catenin – imaging, WNT3A-conditioned medium, mouse C2C12, NPC library, primary screen (AID 1117326; in the data active = nuclear beta-catenin stimulation mostly above about 4.2%, no sharp cut-off; inactive = mostly below about 10%); settings: stronger effect = higher value
[2] = stimulators of insulin release from INS-1E, primary screen, cell-based, 5 mM glucose, NPC library (AID 1117329;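 active = compound raises insulin release from rat beta cells at 5 mM glucose, no numeric limit stated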); settings: rat INS-1E insulin secretion, at 10 µM, stronger effect = higher value
[3] = growth inhibition of GSK3B-pretreated HCT116 cells – cell-based, CellTiter-Glo, 0.2 to 20 µM (AID 1117336;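 active = compounds lowering colon cancer cell viability after pretreatment blocking the GSK3B kinase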); settings: HCT116 viability after GSK3B inhibitor, at 20 µM, stronger effect = higher value
[4] = inhibition of endothelial tube formation, primary screen, imaging, VEGF stimulated, CD31 staining, tube area, NPC library (AID 1117340;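 active = compound that reduces growth-factor-driven endothelial tube area in a mixed cell culture, no cutoff stated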); settings: VEGF-stimulated ADSC/ECFC co-culture, at 10 µM, stronger effect = higher value
[5] = GLP1 release stimulators, primary, NCI-H716, NPC library (AID 1117341;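 active = compound raises GLP1 secretion from the human gut endocrine cells, with no numeric limit stated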); settings: NCI-H716 cells, at 10 µM, stronger effect = higher value
[6] = HCT116 colon cancer cell growth inhibition, primary screen, CellTiter-Glo luminescence, NPC library (AID 1117342;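 active = compounds that lower survival of HCT116 colon cancer cells in the luminescence readout, no numeric limit stated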); settings: at 20 µM (top of the series)
[7] = reduced SW480 viability measured with CellTiter-Glo, NPC library, primary (AID 1117343;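 active = compounds that lower viability of the colon cancer cells in the luminescence readout, with no numeric limit stated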); settings: CellTiter-Glo luminescence; at 20 µM (top of the series)
[8] = NPC library primary testing for decreased DLD-1 cell viability via CellTiter-Glo (AID 1117346;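 active = compounds that lower survival of DLD-1 colon cancer cells in the luminescence readout, no cutoff given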); settings: DLD-1 viability, CellTiter-Glo luminescence; at 20 µM (top of the series)
[9] = target: 6-phosphogluconate dehydrogenase, decarboxylating (Homo sapiens) (UniProt P52209); test: inhibition of human phosphogluconate dehydrogenase – biochemical, recombinant enzyme, NADPH absorbance, primary screen (AID 1159550;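 active = at least 20% inhibition of 6-phosphogluconate dehydrogenase activity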); settings: recombinant 6PGD, NADPH absorbance 341 nm; at 10 µM; stronger effect = higher value
Sequence of 6-phosphogluconate dehydrogenase, decarboxylating (Homo sapiens) (P52209 whole entry, looked up): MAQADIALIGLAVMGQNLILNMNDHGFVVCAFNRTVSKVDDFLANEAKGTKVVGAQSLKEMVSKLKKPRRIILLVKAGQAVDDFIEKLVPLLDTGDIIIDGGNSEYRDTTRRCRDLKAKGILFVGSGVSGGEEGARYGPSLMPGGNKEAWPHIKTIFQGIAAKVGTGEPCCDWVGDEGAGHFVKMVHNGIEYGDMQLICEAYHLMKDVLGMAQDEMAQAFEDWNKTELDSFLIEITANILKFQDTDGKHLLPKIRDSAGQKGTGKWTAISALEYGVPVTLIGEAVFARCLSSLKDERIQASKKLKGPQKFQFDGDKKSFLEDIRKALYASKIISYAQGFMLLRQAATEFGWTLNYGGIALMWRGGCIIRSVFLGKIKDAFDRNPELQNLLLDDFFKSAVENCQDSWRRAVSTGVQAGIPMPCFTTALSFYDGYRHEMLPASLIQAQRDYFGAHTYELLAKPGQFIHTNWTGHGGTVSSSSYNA

[10] = modulation of C. elegans fzo-1 (AID 1259413; call rule not given here;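 note: fzo-1 mutant C. elegans worms in liquid wells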); settings: C. elegans fzo-1 modulator screen, mean read-out; stronger effect = higher value
[11] = EMT-state selective cytotoxicity in co-culture – imaging, PC-3E GFP, TEM4-18 mCherry, primary screen (AID 1345086;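 active = compounds killing one labelled cell type while sparing the other, by normalised counts and ratio limits, not self-fluorescent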;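 for all read-outs here: cells exposed to compound for 72 h before imaging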;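 for red/green cell ratio (normalised): normalised mesenchymal count divided by normalised epithelial count so high means epithelial killing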); settings: PC-3E GFP / TEM4-18 mCherry co-culture, imaging cell counts, at 1 µM; for red/green cell ratio (normalised): actives lie on both sides, counts scaled to control wells, 1 = unselective
[12] = viability loss with induced miR-34 in A549 – imaging, A549 dox-inducible miR-34, nuclei and caspase counts, primary screen (AID 1347080;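 active = compounds whose cell count with miR-34 switched on is under 0.7 times the count with it off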); settings: A549 miR-34 inducible, Hoechst nuclei count, 48 h
[13] = MELAS cybrid and Rieske KO viability enhancers – cell-based, MELAS cybrids, Rieske KO mouse fibroblasts, CellTiter-Glo, primary screen (AID 1508586;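 active = mean z-score across replicates of 1.96 or higher in either the MELAS or the Rieske mutant cell line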;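 note: z relative to plate mean and SD of compound and empty wells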); settings: low glucose
[14] = target: NAD(+) hydrolase SARM1 (Homo sapiens) (UniProt Q6SZW1); test: blocking NAD cleavage by SARM1 SAM-TIR – cell lysate, NAD-Glo luminescence (AID 1508614;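 active = compound whose remaining NAD level is above about 45 nM, limit read from the data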;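 note: higher remaining NAD means stronger inhibition of SARM1 NADase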); settings: SAM-TIR HEK293T lysate NADase, at 1 µM, stronger effect = higher value
Sequence of NAD(+) hydrolase SARM1 (Homo sapiens) (Q6SZW1 whole entry, looked up, the tested form may be a part): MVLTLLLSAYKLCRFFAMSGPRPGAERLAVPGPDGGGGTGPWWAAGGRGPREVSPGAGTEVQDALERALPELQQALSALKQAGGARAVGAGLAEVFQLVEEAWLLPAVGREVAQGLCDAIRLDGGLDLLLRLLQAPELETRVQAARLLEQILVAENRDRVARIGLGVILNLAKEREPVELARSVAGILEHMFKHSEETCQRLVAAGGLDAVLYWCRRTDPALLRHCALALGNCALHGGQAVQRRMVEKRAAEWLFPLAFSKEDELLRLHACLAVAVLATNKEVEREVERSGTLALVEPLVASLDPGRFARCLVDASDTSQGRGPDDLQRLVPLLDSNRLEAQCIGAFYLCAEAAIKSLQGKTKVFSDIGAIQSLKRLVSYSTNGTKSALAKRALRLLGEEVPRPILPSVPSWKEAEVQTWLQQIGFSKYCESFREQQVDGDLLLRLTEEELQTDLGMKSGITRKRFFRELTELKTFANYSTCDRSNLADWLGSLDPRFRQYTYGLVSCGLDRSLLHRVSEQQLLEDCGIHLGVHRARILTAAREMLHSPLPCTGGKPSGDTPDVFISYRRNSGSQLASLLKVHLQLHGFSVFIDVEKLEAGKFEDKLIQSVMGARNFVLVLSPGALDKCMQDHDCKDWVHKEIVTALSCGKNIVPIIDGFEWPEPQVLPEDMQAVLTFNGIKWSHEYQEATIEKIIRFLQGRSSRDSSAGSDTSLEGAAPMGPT

[15] = target: Mitogen-activated protein kinase 7 (Homo sapiens) (UniProt Q13164); test: Gal4-ERK5 driven luciferase induction – cell-based, HTS, primary screen (AID 1508626;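 active = luciferase signal above three times the same-plate solvent-only control wells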;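 note: luciferase driven by Gal4-ERK5 fusion binding five Gal4 sites before minimal TATA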); settings: HeLa Gal4-ERK5 transactivation, 18 h, at 5 µM, stronger effect = higher value
Sequence of Mitogen-activated protein kinase 7 (Homo sapiens) (Q13164 whole entry, looked up, the tested form may be a part): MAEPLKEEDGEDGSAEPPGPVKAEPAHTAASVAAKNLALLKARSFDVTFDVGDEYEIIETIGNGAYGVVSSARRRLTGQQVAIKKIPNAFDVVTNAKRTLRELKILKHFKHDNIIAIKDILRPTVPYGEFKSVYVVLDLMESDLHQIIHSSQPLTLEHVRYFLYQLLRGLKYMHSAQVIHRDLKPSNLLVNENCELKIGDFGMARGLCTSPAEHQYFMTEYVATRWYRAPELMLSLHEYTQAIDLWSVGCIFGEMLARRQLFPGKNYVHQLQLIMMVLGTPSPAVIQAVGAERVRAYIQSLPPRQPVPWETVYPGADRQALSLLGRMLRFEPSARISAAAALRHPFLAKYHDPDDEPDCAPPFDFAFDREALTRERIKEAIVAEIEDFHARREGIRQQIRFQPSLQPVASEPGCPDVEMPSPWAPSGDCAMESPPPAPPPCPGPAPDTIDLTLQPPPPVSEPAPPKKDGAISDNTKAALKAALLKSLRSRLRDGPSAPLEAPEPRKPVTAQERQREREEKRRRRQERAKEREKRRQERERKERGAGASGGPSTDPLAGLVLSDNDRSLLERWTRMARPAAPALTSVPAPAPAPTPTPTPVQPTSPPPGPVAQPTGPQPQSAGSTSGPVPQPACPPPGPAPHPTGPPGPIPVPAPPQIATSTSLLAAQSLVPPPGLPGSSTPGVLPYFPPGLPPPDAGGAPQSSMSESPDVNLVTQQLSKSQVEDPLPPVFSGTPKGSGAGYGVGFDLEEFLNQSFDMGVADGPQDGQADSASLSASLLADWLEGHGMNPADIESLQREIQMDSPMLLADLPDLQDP

F380Y = test: BK channel mutant inhibitors and activators – cell-based, U2OS BacMam, thallium flux, beta subunits, selectivity assay, profiling panel (AID 1259406); settings: U2OS BacMam BK variants, at 30 µM;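 note: initial slope of Thallos dye fluorescence rise after thallium is added; log ratio against the mean of 0.3% DMSO vehicle wells on the same plate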
F380Y/beta1 = test: as above; settings: U2OS BacMam BK variants, at 30 µM
F380Y/beta2Delta = test: as above; settings: U2OS BacMam BK variants, at 30 µM
[16] = growth inhibition, single agents and combos, ICB984, cell-based, cisplatin or BGB combos, synergistic combos for chromothripsis tumors (AID 1671451; call rule not given here;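 note: cells exposed for 96 hours before readout; 0% = vehicle DMSO and 100% = killing by high DMSO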); settings: ICB984 medulloblastoma cells, drug combinations, stronger effect = higher value
[17] = measured here: epithelial PC-3E GFP cell survival
[18] = measured here: mesenchymal TEM4-18 mCherry cell survival
[19] = measured here: relative caspase fold change +Dox/-Dox
[20] = measured here: total cells with miR-34 induction, stronger effect = lower value
[21] = MELAS cybrid survival, CellTiter-Glo 48 h, stronger effect = higher value
[22] = Rieske KO mouse fibroblast survival, CellTiter-Glo 72 h

Oc1c(Cl)cc(Cl)c2cccnc12
inactive: nuclear beta-catenin stimulation ([1]; at 10 µM) 25.3% | insulin secretion stimulation [2] -1.7% | GLP1 secretion stimulation [5] 5.7% | inhibition [9] 13% | mean signal [10] 244 | red/green cell ratio (normalised) [11] 0.97 | fold change ([12]; stronger effect = lower value, cell number ratio, induced over uninduced) 1.3 and 0.99 and 0.933 | z-score [13, 21] -0.426 and -0.351 | remaining NAD [14] 10 nM | luciferase signal [15] 48 AU
10.8%: nuclear beta-catenin stimulation ([1]; stimulation, at 2 µM)
active: viability decrease [3] 90.7% | tube area decrease [4] 102% | inhibition of viability [6] 91.3% | viability decrease (inhibition) [7] 111% | viability decrease (inhibition) [8] 90% | log fold change Tl+ flux (F380Y) 0.177 | log fold change Tl+ flux (F380Y/beta1) 0.135 | log fold change Tl+ flux (F380Y/beta2Delta) 0.437
3500 and 5780 and 5770: cell count ([12]; measured here: total cells without miR-34 induction)
0.846 and 0.186: z-score [13, 22]
4540 and 5720 and 5380: cell count [12, 20]
1.04: normalised cell number [11, 17]
1.01: normalised cell number [11, 18]
0.88 and 1.1 and 1.4: fold change [12, 19]

OC(Cn1cncn1)(Cn1cncn1)c1ccc(F)cc1F
1.57: normalised cell number [11, 18]
-0.288 and -0.48 and -0.41: z-score [13, 22]
1.1%: nuclear beta-catenin stimulation ([1]; stimulation, at 2 µM)
inactive: nuclear beta-catenin stimulation ([1]; at 10 µM) 1.7% | insulin secretion stimulation [2] 4.05% | viability decrease [3] 19.2% | tube area decrease [4] -10% | GLP1 secretion stimulation [5] 1% | inhibition of viability [6] 1.7% | viability decrease (inhibition) [7] 7.1% | viability decrease (inhibition) [8] 2.4% | inhibition [9] 9% | mean signal [10] 277 | red/green cell ratio (normalised) [11] 1.28 | z-score [13, 21] -0.408 and -0.874 and -0.724 | remaining NAD [14] 14 nM | luciferase signal [15] 32 AU | log fold change Tl+ flux (F380Y) 0.0166 | log fold change Tl+ flux (F380Y/beta1) -0.0268 | log fold change Tl+ flux (F380Y/beta2Delta) -0.000209
1.22: normalised cell number [11, 17]

CC12CC3CC(C)(C1)CC(N)(C3)C2
1: normalised cell number [11, 18]
1%: nuclear beta-catenin stimulation ([1]; stimulation, at 2 µM)
inactive: nuclear beta-catenin stimulation ([1]; at 10 µM) 2% | insulin secretion stimulation [2] 12% | viability decrease [3] -2.8% | tube area decrease [4] -6.5% | GLP1 secretion stimulation [5] 2.8% | inhibition of viability [6] -5.4% | viability decrease (inhibition) [7] 14.2% | viability decrease (inhibition) [8] 0.65% | inhibition [9] 7.37% | mean signal [10] 254 | red/green cell ratio (normalised) [11] 0.87 | z-score [13, 21] -0.277 and -0.613 | remaining NAD [14] 10 nM | luciferase signal [15] 40 AU | log fold change Tl+ flux (F380Y) 0.0112 | log fold change Tl+ flux (F380Y/beta1) 0.0185 | log fold change Tl+ flux (F380Y/beta2Delta) 0.0288
0.678 and -0.28: z-score [13, 22]
1.15: normalised cell number [11, 17]

CC1COc2c(N3CCN(C)CC3)c(F)cc3c(=O)c(C(=O)O)cn1c23 (stereo unspecified)
inactive: nuclear beta-catenin stimulation ([1]; at 10 µM) -0.3% | insulin secretion stimulation [2] 3.4% | viability decrease [3] 14.4% | tube area decrease [4] -15.9% | GLP1 secretion stimulation [5] 2.5% | inhibition of viability [6] 0.4% | viability decrease (inhibition) [7] -9.6% | viability decrease (inhibition) [8] -8.7% | inhibition [9] 0.495% | mean signal [10] 237 | red/green cell ratio (normalised) [11] 0.96 and 1.29 | z-score [13, 21] -0.837 and -0.951 and -0.349 | remaining NAD [14] 10 nM | luciferase signal [15] 60 AU | inhibition ([16]; at 0.5 µM) -27.6% and 4.56% and -22.5% | log fold change Tl+ flux (F380Y) 0.0183 | log fold change Tl+ flux (F380Y/beta1) -0.00501 | log fold change Tl+ flux (F380Y/beta2Delta) 0.0472
-0.9%: nuclear beta-catenin stimulation ([1]; stimulation, at 2 µM)
-56.5% and 3.02% and -28.7%: inhibition ([16]; cisplatin combo, at 5 µM)
-17.9% and -25.7% and 9.81%: inhibition ([16]; BGB IC20 combo, at 0.005 µM)
-33.2% and -21.8% and -24%: inhibition ([16]; BGB IC40 combo, at 0.005 µM)
1.06 and 1.18: normalised cell number [11, 18]
-26.1% and 10.2% and -18.3%: inhibition ([16]; BGB IC40 combo, at 0.05 µM)
-29.6% and 10.2% and -23%: inhibition ([16]; cisplatin combo, at 0.05 µM)
1.1 and 0.91: normalised cell number [11, 17]
-20% and 15.7% and -1.17%: inhibition ([16]; measured here: 5 uM single agent, at 5 µM)
-0.0297 and -0.43 and -0.633: z-score [13, 22]
-35.8% and -11.2% and -26.4%: inhibition ([16]; cisplatin combo, at 0.5 µM)

CCCc1cc(=O)[nH]c(=S)[nH]1
1.32: normalised cell number [11, 18]
1.49 and 1.36 and 2.91: fold change [12, 19]
inactive: nuclear beta-catenin stimulation ([1]; at 10 µM) 0.6% | insulin secretion stimulation [2] -0.9% | viability decrease [3] -14.4% | tube area decrease [4] 8.2% | GLP1 secretion stimulation [5] -0.8% | inhibition of viability [6] -19.2% | viability decrease (inhibition) [7] -1.9% | viability decrease (inhibition) [8] -28.7% | inhibition [9] -7.2% | mean signal [10] 248 | red/green cell ratio (normalised) [11] 1.26 | z-score [13, 21] -0.276 and 0.0359 | remaining NAD [14] 10 nM | luciferase signal [15] 88 AU | log fold change Tl+ flux (F380Y) 0.00762 | log fold change Tl+ flux (F380Y/beta2Delta) -0.0326
0.644 and -0.188: z-score [13, 22]
10600 and 9200 and 7970: cell count [12, 20]
0.8%: nuclear beta-catenin stimulation ([1]; stimulation, at 2 µM)
active: log fold change Tl+ flux (F380Y/beta1) -0.132
1.05: normalised cell number [11, 17]

COCCOC(=O)C1=C(C)NC(C)=C(C(=O)OC(C)C)C1c1cccc([N+](=O)[O-])c1 (stereo unspecified)
inactive: nuclear beta-catenin stimulation ([1]; at 10 µM) -0.6% | insulin secretion stimulation [2] -0.5% | viability decrease [3] 46.2% | tube area decrease [4] -1.2% | GLP1 secretion stimulation [5] -0.1% | viability decrease (inhibition) [8] 27.1% | inhibition [9] 2.88% | mean signal [10] 225 | red/green cell ratio (normalised) [11] 1.09 | z-score [13, 21] -0.249 and 1.31 and 0.763 | remaining NAD [14] 10 nM | luciferase signal [15] 48 AU | log fold change Tl+ flux (F380Y) -0.0169 | log fold change Tl+ flux (F380Y/beta1) 0.0464
-0.137 and 1.51 and 1.35: z-score [13, 22]
1.17: normalised cell number [11, 18]
1.2%: nuclear beta-catenin stimulation ([1]; stimulation, at 2 µM)
active: inhibition of viability [6] 77.9% | viability decrease (inhibition) [7] 55.7% | log fold change Tl+ flux (F380Y/beta2Delta) -0.122
1.07: normalised cell number [11, 17]

COc1ccc(Cl)cc1C(=O)NCCc1ccc(S(=O)(=O)NC(=O)NC2CCCCC2)cc1
0.113 and 0.377 and -0.0891: z-score [13, 22]
0.7: normalised cell number [11, 17]
1.05: normalised cell number [11, 18]
-0.5%: nuclear beta-catenin stimulation ([1]; stimulation, at 2 µM)
inactive: nuclear beta-catenin stimulation ([1]; at 10 µM) -0.8% | viability decrease [3] 17.8% | tube area decrease [4] 12% | GLP1 secretion stimulation [5] 4.4% | inhibition of viability [6] 20% | viability decrease (inhibition) [8] 14.1% | inhibition [9] 12.3% | mean signal [10] 242 | red/green cell ratio (normalised) [11] 1.5 | z-score [13, 21] 0.114 and -0.333 and 0.459 | remaining NAD [14] 10 nM | luciferase signal [15] 52 AU | log fold change Tl+ flux (F380Y) 0.0726 | log fold change Tl+ flux (F380Y/beta2Delta) 0.0268
active: insulin secretion stimulation [2] 28.1% | viability decrease (inhibition) [7] 72.3% | log fold change Tl+ flux (F380Y/beta1) 0.119

Reference: PubChem BioAssay
